Results reported in PubChem BioAssay AID1159580 (chemical genetic matrix, 2015).
Several values for one entry are separate records, joined by “and”; a condition that tells them apart may be missing. Equal entries are not always repeated. Hit rate of the full screen: of about 5,500 compounds, about 2,000 (36%) were called active. Another 18% or so got no clear call; they are omitted. No stated cut-off is given here; in the data, active means normalized growth mostly below about 0.91 (no sharp cut-off); inconclusive means no clear call, values can overlap the other calls; inactive means mostly above about 0.92. This is one part of the list. Where a structure was tested more than once in an assay, its records may differ in their call.

Assay: chemical genetic growth profiling, strain panel (AID 1159580);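 further: tested at 20 µM; growth read once vehicle control cultures reached saturation at 30 °C; 1 = growth at the plate median or of vehicle wells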
Details: S. cerevisiae deletion strains, growth OD

SMILES: CSc1ccc2c(c1)N(CCC1CCCCN1C)c1ccccc1S2 (stereo not given)
- normalized growth (locus YAL013W, strain DEP1, stronger effect = lower value): 0.161 (active) and 0.864 (active)
- normalized growth (locus YAL021C, strain ccr4, stronger effect = lower value): 0.939 (inactive)
- normalized growth (locus YAL026C, strain drs2, stronger effect = lower value): 0.23 (active)
- normalized growth (locus YAL030W, strain snc1, stronger effect = lower value): 0.985 (inactive)
- normalized growth (locus YAL040C, strain CLN3, stronger effect = lower value): 1.07 (inactive)
- normalized growth (locus YBL061C, strain skt5, stronger effect = lower value): 0.963 (inactive)
- normalized growth (locus YBR009C, strain hhf1, stronger effect = lower value): 0.877 (active)
- normalized growth (locus YBR021W, strain FUR4, stronger effect = lower value): 0.195 (active)
- normalized growth (locus YBR023C, strain chs3, stronger effect = lower value): 0.923 (inactive)
- normalized growth (locus YBR171W, strain sec66, stronger effect = lower value): 1.03 (inactive)
- normalized growth (locus YBR229C, strain ROT2, stronger effect = lower value): 0.451 (active)
- normalized growth (locus YBR231C, strain swc5, stronger effect = lower value): 0.94 (inactive)
- normalized growth (locus YBR279W, strain paf1, stronger effect = lower value): 0.924 (active)
- normalized growth (locus YCL011C, strain gbp2, stronger effect = lower value): 0.94 (inactive)
- normalized growth (locus YCL016C, strain dcc1, stronger effect = lower value): 0.951 (inactive)
- normalized growth (locus YCL029C, strain bik1, stronger effect = lower value): 0.169 (active)
- normalized growth (locus YCL061C, strain MRC1 (second series), stronger effect = lower value): 0.991 (inactive)
- normalized growth (locus YCL069W, strain vba3, stronger effect = lower value): 1.01 (inactive)
- normalized growth (locus YCR088W, strain abp1, stronger effect = lower value): 1.01 (inactive)
- normalized growth (locus YDL005C, strain med2, stronger effect = lower value): 1.05 (inactive)
- normalized growth (locus YDL035C, strain GPR1, stronger effect = lower value): 0.0738 (active)
- normalized growth (locus YDL040C, strain nat1, stronger effect = lower value): 1.01 (inactive)
- normalized growth (locus YDL074C, strain BRE1, stronger effect = lower value): 0.0864 (active)
- normalized growth (locus YDL101C, strain DUN1, stronger effect = lower value): 0.0947 (active)
- normalized growth (locus YDL134C, strain PPH21, stronger effect = lower value): 0.0681 (active)
- normalized growth (locus YDL185W, strain tfp1, stronger effect = lower value): 1.01 (inactive)
- normalized growth (locus YDL192W, strain arf1, stronger effect = lower value): 0.0652 (active)
- normalized growth (locus YDR001C, strain nth1, stronger effect = lower value): 1.02 (inactive)
- normalized growth (locus YDR069C, strain doa4, stronger effect = lower value): 0.891 (active)
- normalized growth (locus YDR101C, strain arx1, stronger effect = lower value): 0.419 (active)
- normalized growth (locus YDR137W, strain rgp1, stronger effect = lower value): 1.35 [resistant] (active)
- normalized growth (locus YDR150W, strain NUM1, stronger effect = lower value): 0.972 (inactive)
- normalized growth (locus YDR159W, strain sac3, stronger effect = lower value): 0.977 (inactive)
- normalized growth (locus YDR162C, strain NBP2, stronger effect = lower value): 0.0524 (active)
- normalized growth (locus YDR195W, strain ref2): 1.37 [resistant] (active)
- normalized growth (locus YDR297W, strain sur2, stronger effect = lower value): 0.962 (inactive)
- normalized growth (locus YDR318W, strain mcm21, stronger effect = lower value): 0.116 (active)
- normalized growth (locus YDR334W, strain swr1, stronger effect = lower value): 1.04 (inactive)
- normalized growth (locus YDR335W, strain msn5, stronger effect = lower value): 0.967 (inactive)
- normalized growth (locus YDR363W, strain ESC2, stronger effect = lower value): 0.894 (inactive)
- normalized growth (locus YDR388W, stronger effect = lower value): 0.0641 (active)
- normalized growth (locus YDR392W, strain spt3, stronger effect = lower value): 1.12 (inactive)
- normalized growth (locus YDR502C, strain sam2, stronger effect = lower value): 0.123 (active)
- normalized growth (locus YEL003W, strain gim4, stronger effect = lower value): 0.971 (inactive)
- normalized growth (locus YEL037C, strain rad23, stronger effect = lower value): 1.01 (inactive)
- normalized growth (locus YEL061C, strain CIN8 (second series), stronger effect = lower value): 1.02 (inactive)
- normalized growth (locus YEL061C, strain CIN8, stronger effect = lower value): 0.196 (active)
- normalized growth (locus YER002W, strain NOP16, stronger effect = lower value): 1.01 (inactive)
- normalized growth (locus YER015W, strain faa2, stronger effect = lower value): 0.842 (active)
- normalized growth (locus YER016W, strain bim1, stronger effect = lower value): 0.992 (inactive)
- normalized growth (locus YER110C, stronger effect = lower value): 0.916 (inactive)
- normalized growth (locus YER111C, strain swi4, stronger effect = lower value): 1.01 (inactive)
- normalized growth (locus YER155C, strain BEM2 (second series), stronger effect = lower value): 1.05 (inactive)
- normalized growth (locus YER155C, strain BEM2, stronger effect = lower value): 0.789 (active)
- normalized growth (locus YER167W, strain BCK2, stronger effect = lower value): 0.118 (active)
- normalized growth (locus YFR010W, strain ubp6, stronger effect = lower value): 0.781 (active)
- normalized growth (locus YGL078C, strain dbp3, stronger effect = lower value): 1.01 (inactive)
- normalized growth (locus YGL086W, strain mad1, stronger effect = lower value): 0.0828 (active)
- normalized growth (locus YGL167C, strain pmr1, stronger effect = lower value): 1.01 (inactive)
- normalized growth (locus YGL173C, strain kem1, stronger effect = lower value): 0.966 (inactive)
- normalized growth (locus YGL227W, strain vid30, stronger effect = lower value): 1.04 (inactive)
- normalized growth (locus YGL240W, strain doc1, stronger effect = lower value): 0.955 (inactive)
- normalized growth (locus YGL248W, strain PDE1, stronger effect = lower value): 0.0643 (active)
- normalized growth (locus YGL253W, strain hxk2, stronger effect = lower value): 0.948 (inactive)
- normalized growth (locus YGR078C, strain PAC10, stronger effect = lower value): 0.194 (active) and 1.01 (inactive)
- normalized growth (locus YGR135W, strain pre9, stronger effect = lower value): 0.189 (active)
- normalized growth (locus YGR229C, strain SMI1, stronger effect = lower value): 0.06 (active)
- normalized growth (locus YGR252W, strain gcn5, stronger effect = lower value): 0.161 (active)
- normalized growth (locus YHR013C, strain ard1, stronger effect = lower value): 1.01 (inactive)
- normalized growth (locus YHR027C, strain rpn1, stronger effect = lower value): 0.844 (active)
- normalized growth (locus YHR030C, strain SLT2, stronger effect = lower value): 0.0522 (active) and 0.997 (inactive)
- normalized growth (locus YHR079C, strain IRE1 (second series), stronger effect = lower value): 0.374 (active)
- normalized growth (locus YHR079C, strain IRE1, stronger effect = lower value): 0.979 (inactive)
- normalized growth (locus YHR094C, strain hxt1, stronger effect = lower value): 0.304 (active)
- normalized growth (locus YHR129C, strain ARP1, stronger effect = lower value): 0.0924 (active)
- normalized growth (locus YHR142W, strain chs7, stronger effect = lower value): 0.962 (inactive)
- normalized growth (locus YHR200W, strain rpn10, stronger effect = lower value): 0.26 (active)
- normalized growth (locus YIL066C, strain RNR3, stronger effect = lower value): 0.0646 (active)
- normalized growth (locus YIL073C, strain SPO22, stronger effect = lower value): 0.0996 (active)
- normalized growth (locus YIL125W, strain kgd1, stronger effect = lower value): 1.01 (inactive)
- normalized growth (locus YIR030C, strain dcg1, stronger effect = lower value): 0.227 (active)
- normalized growth (locus YJL092W, strain hpr5, stronger effect = lower value): 0.994 (inactive)
- normalized growth (locus YJL095W, strain BCK1 (second series), stronger effect = lower value): 0.894 (active)
- normalized growth (locus YJL095W, strain BCK1, stronger effect = lower value): 0.0681 (active) and 0.997 (inactive)
- normalized growth (locus YJL115W, strain asf1, stronger effect = lower value): 1.01 (inactive)
- normalized growth (locus YJL129C, strain trk1, stronger effect = lower value): 1.07 (inactive)
- normalized growth (locus YJL134W, strain LCB3, stronger effect = lower value): 0.9 (active)
- normalized growth (locus YJL154C, strain vps35, stronger effect = lower value): 1.03 (inactive)
- normalized growth (locus YJL164C, strain tpk1, stronger effect = lower value): 0.977 (inactive)
- normalized growth (locus YJL166W, strain qcr8, stronger effect = lower value): 0.97 (inactive)
- normalized growth (locus YJL168C, strain set2, stronger effect = lower value): 0.098 (active)
- normalized growth (locus YJL187C, strain SWE1 (second series), stronger effect = lower value): 0.0709 (active)
- normalized growth (locus YJL187C, strain SWE1, stronger effect = lower value): 0.939 (inactive)
- normalized growth (locus YJR043C, strain POL32, stronger effect = lower value): 0.0862 (active)
- normalized growth (locus YJR066W, strain TOR1, stronger effect = lower value): 0.937 (inactive)
